From PubChem
An excerpt weighted towards active compounds, which were near 21% of everything screened.
NS1 function inh: qHTS Assay for Inhibitors of Influenza NS1 Protein Function; Potency, µM (doses to about 46.1 µM), for inactives: at the highest dose activity, positive = more growth; 0.4% of 270,000 active; also: potency is read from the fitted curve at half-maximal effect; actives are rising curves; nearly all actives have a fitted effect of over 50% in size
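Growth recovery, yeast-based: influenza A NS1 expressed in S. cerevisiae causes slow growth, and suppressors are detected by OD600. The parent strain without NS1 is used as positive control.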
Cycloheximide cs: Cycloheximide Counterscreen for Small Molecule Inhibitors of Shiga Toxin | 12% of 300,000 active | max response, % | cell reporter, cycloheximide protein synthesis inhibition counterscreen | AID 2314, 2010; in the data active = max response mostly above about 13%, no sharp cut-off; inactive = mostly below about 14%; also: read at 38.3 µM for the half of the compounds with a filed dose; 0% is about no effect
Pf growth 48h: Primary qHTS for delayed death inhibitors of the malarial parasite plastid, 48 hour incubation; 5.9% of 310,000 active; P. falciparum luciferase growth in erythrocytes, 48 h; Potency, µM (top dose mostly 28.7 µM), for the others: top-dose activity change, negative = inhibition, usual class: inhibitors; active = well fitted inhibition curve with a large enough effect; inconclusive = small, poorly fitted or top-dose-only effect, or another doubt; inactive = no such curve, though single readings can be large or run the other way; also: potency is read from the fitted curve at half-maximal effect; % is scaled to controls: 0 for no effect and ±100 for the full control effect
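Here the parasites carry a stable luciferase gene and grow inside erythrocytes in Albumax-based RPMI medium with compound for one erythrocytic cycle. Activity is scored as loss of luminescent signal.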
SARS PLpro yeast: qHTS of Yeast-based Assay for SARS-CoV PLP | S. cerevisiae expressing SARS-CoV PLpro, growth rescue | Potency, µM (top dose mostly 32.9 µM), for the others: at the top dose activity, positive = growth rescue, most hits filed as activators | 0.19% of 330,000 active | AID 485353, 2010; also: potency is read from the fitted curve at half-maximal effect; 0% is about no effect; nearly all actives have a fitted effect of over 55% in size
Pf growth 96h: Primary qHTS for delayed death inhibitors of the malarial parasite plastid, 96 hour incubation. P. falciparum luciferase reporter growth, 96 h. 6.9% of 320,000 active. Potency, µM (top dose mostly 28.7 µM), without a hit: top-dose activity change, negative = inhibition, usual class: inhibitors; active = well fitted inhibition curve with a large enough effect; inconclusive = small, poorly fitted or top-dose-only effect, or another doubt; inactive = no such curve, though single readings can be large or run the other way; also: potency is read from the fitted curve at half-maximal effect; % is scaled to controls: 0 for no effect and ±100 for the full control effect
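Infected RBCs, 2% Hct / 0.05% parasitemia final; luciferase-reporter P. falciparum; cpd 96 h, 37 C, 5% CO2; luciferase detection reagent; luminescence.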
Shiga toxin inh: A qHTS for Small Molecule Inhibitors of Shiga Toxin; Vero cells, Shiga toxin protein synthesis inhibition reporter; inhibition, % at 38.7 µM; 9.2% of 290,000 active; in the data active = inhibition mostly above about 28%, no sharp cut-off; inactive = mostly below about 43%; also: 0% is about no effect
NS1 inh valid: Assay for Inhibitors of Influenza NS1 Protein Function: Hit Validation; shares compounds with NS1 function inh; AID 492980, 2010; activity change, negative = inhibition, % at 32.9 µM; 1,400 tested, under 10 active; influenza NS1 function cell assay, 15-point titration; also: 0% is about no effect
Flu PR8 replic: Assay for Inhibitors of Influenza NS1 Protein Function: Influenza virus replication assay in MDCK cells infected with virus A/PR/8/34; shares compounds with NS1 function inh; MDCK infected influenza A/PR/8/34, virus titer TCID50; active compounds read low; virus titer (log TCID50), log10 TCID50 at 5 µM; 30% of 95 active; call rule not given here
* hit, by the source's call; ? = inconclusive; · = no result given. Unless noted, calls follow the shape of the full dose curve.

SMILES | NS1 function inh | Cycloheximide cs | Pf growth 48h | SARS PLpro yeast | Pf growth 96h | Shiga toxin inh | NS1 inh valid | others
Oc1ccccc1/C=N/NC(=S)NCCc1ccccc1 | -7.3% | 2.4 | ? | 1.7% | ? | 30.4 | ·
CCOC(=O)c1ccc(Nc2nc(N3CCOCC3)nc(N3CCOCC3)n2)cc1 | 3.6% | -4.0 | ? | 2.3% | ? | -2.4 | ·
CCOC(=O)N1CCC(c2nc(C)sc2C(=O)O)CC1 | ? | -4.2 | 89.2% | 10.7% | -9.6% | 17.5 | -3.3
C/C(=N\NC(=O)c1cccc(S(=O)(=O)N2CCOCC2)c1)c1ccc(OC(F)F)cc1 | · | · | ? | -4.7% | -14.1% | · | ·
C/C(=N\Nc1nc2ccc(Cl)cc2o1)c1ccccc1 | 8.91µM* | 26.7* | 2.3% | -1.8% | -20.8% | 73.5* | ?
COc1ccc(C(C)=O)cc1COc1cccnc1[N+](=O)[O-] | ? | 1.8 | -4.7% | 0.2% | 1.2% | 1.8 | -5.8
Cc1cc(NC(=O)c2cccc(S(=O)(=O)N(C)C)c2)n(-c2ccccn2)n1 | 12.6µM* | -5.0 | · | -2.2% | 4.65µM* | -7.5 | -15.2
CCOCCCNS(=O)(=O)c1ccc(NC(=O)Cc2c(F)cccc2Cl)cc1 | ? | -3.1 | ? | 1.1% | 1.2% | 21.2 | -14.1 | Flu PR8 replic=8.33
Cc1nc2sccn2c1-c1csc(NCc2ccccc2)n1 | ? | 14.4 | 13.1µM* | -1.1% | 74.2% | 29.0 | -28.6
Cc1nc2c(C)cccc2c(SC(=N)N)c1CC=C(Cl)Cl | -1.5% | 0.9 | -0.7% | -0.4% | -1.1% | 1.6 | ·
CCc1nc2ccccc2c(=O)n1NC(=O)c1c(O)c2ccccc2[nH]c1=O | 1.58µM* | 10.0 | ? | 5.9% | 34.4% | 32.6 | -19.5
CCOC(=O)c1sc(NS(=O)(=O)c2ccccc2)nc1C | 10.1% | -1.0 | 5.8% | 5.9% | ? | -10.5 | ·
CCS(=O)(=O)c1nc(S(=O)(=O)c2ccc(Cl)cc2)c(NCc2ccco2)s1 | 1.4% | 0.1 | ? | -15.2% | ? | 13.5 | ·
CC(=O)Nc1ccc(Cc2ccncc2)cc1 | 1.5% | 6.6 | 20.0% | 1.2% | -24.5% | -2.9 | ·
Cc1cc(C)n(S(=O)(=O)c2cc(C(=O)O)c(Cl)cc2Cl)n1 | ? | 0.4 | 0.1% | 9.8% | · | -9.1 | 9.6
O=c1cc(O)nc2n1CCCS2 | 7.94µM* | -2.8 | 41.1% | 6.2% | 64.1% | -23.3 | 1.4
Cc1cc2cc(CNS(=O)(=O)c3ccc4ccccc4c3)ccc2n1C | 10µM* | 0.4 | ? | -3.8% | ? | -6.8 | -22.4
O=C(C1CCN(S(=O)(=O)c2ccccc2)CC1)N1CCC1 | · | · | -16.3% | -0.5% | -10.4% | · | ·
COc1ccc2[nH]c3c(c2c1)CCNC3 | 17.8µM* | · | 5.1% | 7.0% | 42.0% | · | 12.7
CCCc1cc(C(=O)N2CCCC(Nc3ccc(C)c(C)c3)C2)n(C)n1 (stereo not drawn) | -4.8% | -2.3 | 18.4% | -7.1% | 47.1% | -8.6 | ·
CC(C)(C)c1nnc2sc(SCC(=O)c3ccc(Cl)cc3)nn2c1=O | 11.2µM* | -0.3 | ? | -5.3% | 0.0% | 2.1 | 26.1 | Flu PR8 replic=8.5
O=C(O)Cn1c(O)c(C2=c3ccccc3=NC2=O)sc1=O | 4.5% | 10.5 | 12.4% | -0.4% | 27.1% | 20.8 | ·
CCCCOc1cccc(C(=O)Nc2ccc(S(=O)(=O)Nc3nnc(CC)s3)cc2)c1 | 8.91µM* | -2.3 | -0.8% | -5.2% | ? | -6.3 | 11.5
Cc1cc2cc(CNC(=O)c3ccc(S(=O)(=O)N4CCOCC4)cc3)ccc2n1C | 11.2µM* | 5.0 | 13.1µM* | 13.2% | ? | 10.5 | -0.1
Cc1cc(=O)[nH]c(SCC(=O)NC2CCCCC2)n1 | 3.6% | -2.8 | ? | -2.8% | 16.6% | 2.3 | ·
SMILES | NS1 function inh | Cycloheximide cs | Pf growth 48h | SARS PLpro yeast | Pf growth 96h | Shiga toxin inh | NS1 inh valid | others
C[C@H](NC(=O)c1nc[nH]c1C(=O)N[C@@H](Cc1ccccc1)C(=O)OC(C)(C)C)C(=O)OCc1ccccc1 | 11.2µM* | -3.2 | 52.8% | 0.9% | 93.9% | -1.6 | 8.8
O=C(Cn1cc(/C=N/NC(=O)c2cccc3ccccc23)c2ccccc21)Nc1ccc(F)cc1 | 10µM* | 4.2 | ? | 0.4% | ? | 13.4 | 7.9
COc1cc(S(=O)(=O)N(Cc2ccccc2)CC2CCCO2)ccc1-n1cnnn1 (stereo not drawn) | -4.8% | -1.3 | -9.1% | -0.6% | -2.1% | -12.1 | ·
CC1(C)Cc2c(C#N)c(N3CCN(C(=O)c4ccccc4)CC3)nc(-c3ccco3)c2CS1 | 8.91µM* | -1.1 | ? | 0.3% | ? | -4.0 | -35.0
NS(=O)(=O)c1ccc(CCNC(=O)C(=O)c2cn(CC(=O)N3CCOCC3)c3ccccc23)cc1 | 12.0% | 1.1 | 8.6% | 8.8% | -19.8% | -6.3 | ·
Cc1ccccc1Nc1nc(N)nc(CSCC(=O)Nc2cccc(Br)c2)n1 | ? | -1.7 | -5.5% | 11.8% | -12.7% | -5.0 | -11.0
COc1cc(C2C3C(=O)N(Cc4ccccc4)C(=O)C3ON2c2ccccc2)cc(OC)c1OC (stereo not drawn) | 11.2µM* | -3.0 | ? | 2.3% | ? | -19.9 | ?
CNC(=O)c1ccccc1S(=O)(=O)c1ccccc1C#N | ? | 8.9 | ? | 15.3% | ? | -10.0 | 22.5
Cc1ccc(C(=O)N/C(=C\c2ccc(-c3ccc(Br)cc3)o2)C(=O)NC2CCS(=O)(=O)C2)cc1 (stereo not drawn) | ? | -1.6 | -5.1% | -10.3% | -11.9% | 9.6 | 3.1
OC1(c2nc3ccccc3[nH]2)CCCCC1 | · | · | ? | 0.7% | 62.5% | · | ·
Cc1ccccc1-n1c(=O)cc(NCc2ccc3c(c2)OCO3)[nH]c1=O | ? | -2.3 | 9.28µM* | 11.8% | ? | -3.6 | 10.0
CCCCCCc1nc2ccccc2c(=O)n1NC(=O)c1c(O)c2c(n(CC(C)C)c1=O)CCCC2 | 0.398µM* | -2.0 | 9.1% | 8.0% | ? | 12.1 | -15.4
COc1ccc(C2C(C(=O)Nc3ccccn3)=C(C)Nc3ncnn32)c(OC)c1 (stereo not drawn) | 8.9% | -4.2 | 1.4% | 11.6% | -3.5% | 10.4 | ·
CC(=O)Nc1ccc(CN2CCCCCC2)cc1 | -2.0% | -0.2 | 13.5% | -1.0% | 0.0% | -6.1 | ·
